A short description of assay [1]: BSK_3C_TissueFactor: BioMAP Diversity Plus: 3C Assay for Tissue Factor Biomarker Activity (AID 2282997). The conditions noted are these: BioMAP 3C HUVEC, tissue factor biomarker readout; actives raise or lower the signal. An outline of the steps: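 Dosing of human umbilical vein endothelial cells preceded a 24 h incubation. Tissue Factor was then read by ELISA, with increases and decreases both scored relative to DMSO controls.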

Assay [2] is described as follows: BSK_3C_uPAR: BioMAP Diversity Plus: 3C Assay for Urokinase-type plasminogen activator receptor (uPAR) Biomarker Activity (AID 2282998). Conditions: BioMAP 3C HUVEC, uPAR biomarker ELISA; actives raise or lower the signal. The procedure, abridged:
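Dose primary human umbilical vein endothelial cells, incubate 24 h, measure cell-surface uPAR by ELISA, then fit the signal in both directions against the DMSO negative control.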

Assay [3] in a line: BSK_3C_VCAM1: BioMAP Diversity Plus: 3C Assay for Vascular cell adhesion molecule 1 (VCAM1) Biomarker Activity (AID 2282999). Conditions: BioMAP 3C HUVEC, VCAM1 ELISA, cytokine-stimulated; actives raise or lower the signal. The procedure, abridged: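 Endothelial cells from human umbilical vein are treated with test chemical. At 24 h, VCAM-1 is measured by ELISA, and responses in either direction are fitted relative to DMSO.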
Background: In an ELISA, binding on a coated surface is turned into a signal by an enzyme label.

The nature of assay [4]: BSK_4H_Eotaxin3: BioMAP Diversity Plus: 4H Assay for Eotaxin 3 Biomarker Activity (AID 2283000).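 On outcome: CCL26 protein level quantified by ELISA in parallel with SRB cytotoxicity check.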 Conditions: primary human endothelial cells (HUVEC); actives raise or lower the signal. An outline of the steps: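 Human umbilical vein endothelial cells (BSK_4H system) dosed with test chemical; Eotaxin-3 (CCL26) measured by ELISA 24 h after dosing. Bidirectional curve fitting relative to DMSO negative control as baseline.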

Read-out in assay [5]: Intercellular Adhesion Molecule 1 (ICAM1), ICAM1 (gene 3383)
Nature of the assay: BSK_3C_ICAM1: BioMAP Diversity Plus: 3C Assay for Intercellular Adhesion Molecule 1 (ICAM1) Biomarker Activity (AID 2283003). Conditions: primary human endothelial cells (HUVEC); actives raise or lower the signal. An outline of the steps:
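HUVEC primary cells stimulated under 3C conditions; ICAM1 measured by ELISA 24 h after compound dosing. Curves fitted bidirectionally against the DMSO baseline. Overt cytotoxicity checked by SRB staining of parallel cultures.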

Read-out in assay [6]: E-selectin (Homo sapiens) (UniProt P16581)
Nature of the assay: BSK_3C_Eselectin: BioMAP Diversity Plus: 3C Assay for Eselectin Biomarker Activity (AID 2283015). Conditions: primary human endothelial cells (HUVEC); actives raise or lower the signal. An outline of the steps: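 E-selectin ELISA readout, fitted bidirectionally relative to DMSO, taken 24 h post-dosing in HUVEC cultures of the 3C system. Overt cytotoxicity tracked with sulforhodamine B staining of parallel wells.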

Read-out in assay [7]: Interleukin-1 alpha (IL1a), IL1A (gene 3552)
Kind of assay: BSK_BE3C_IL1a: BioMAP Diversity Plus: BE3C Assay for Interleukin-1 alpha (IL1a) Biomarker Activity (AID 2283016). The conditions noted are these: primary human bronchial epithelial cells; actives raise or lower the signal. An outline of the steps: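 Human primary bronchial epithelial cells, 24 h chemical exposure; IL-1a quantified by ELISA, fitted bidirectionally against DMSO. Cytotoxicity assessed in parallel by SRB total-protein staining at the time of measurement.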

Read-out in assay [8]: Monocyte Chemoattractant Protein-1 (MCP1), CCL2 (gene 6347)
Nature of the assay: BSK_3C_MCP1: BioMAP Diversity Plus: 3C Assay for Monocyte Chemoattractant Protein-1 (MCP1) Biomarker Activity (AID 2283017). Conditions: primary human endothelial cells (HUVEC); actives raise or lower the signal. The procedure, abridged:
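MCP-1 was measured by ELISA 24 h after dosing in primary HUVEC 3C cultures and fitted in both directions relative to DMSO; cytotoxicity was checked by SRB total-protein staining in parallel wells.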

Read-out in assay [9]: Monocyte Chemoattractant Protein-1 (MCP1), CCL2 (gene 6347)
Kind of assay: BSK_4H_MCP1: BioMAP Diversity Plus: 4H Assay for Monocyte Chemoattractant Protein-1 (MCP1) Biomarker Activity (AID 2283018). The conditions noted are these: primary human endothelial cells (HUVEC); actives raise or lower the signal. The procedure, abridged:
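Human umbilical vein endothelial cells (4H system) exposed to chemicals for 24 h in 96-well format. MCP-1 measured by ELISA; bidirectional fitting against DMSO, with SRB total-protein staining in parallel cultures for cytotoxicity.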

Read-out in assay [10]: Interleukin-8 (IL8), CXCL8 (gene 3576)
Nature of the assay: BSK_3C_IL8: BioMAP Diversity Plus: 3C Assay for Interleukin-8 (IL8) Biomarker Activity (AID 2283020). Conditions: primary human endothelial cells (HUVEC); actives raise or lower the signal. The procedure, abridged:
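Primary human umbilical vein endothelial cells were dosed for 24 h. IL-8 was quantified by ELISA and fitted bidirectionally against DMSO. Cytotoxicity was assessed in parallel cultures by SRB staining at 560 nm.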

Read-out in assay [11]: Monokine induced gamma interferon (MIG), CXCL9 (gene 4283)
Nature of the assay: BSK_3C_MIG: BioMAP Diversity Plus: 3C Assay for Monokine induced gamma interferon (MIG) Biomarker Activity (AID 2283021).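 On AC50: MIG protein level measured by immunoassay in the treated endothelial cultures.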 Conditions: primary human endothelial cells (HUVEC); actives raise or lower the signal. The procedure, abridged:
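HUVEC primary endothelial cultures dosed with chemical; MIG quantified by ELISA at 24 h. Data fitted bidirectionally against DMSO control, with parallel SRB total-protein staining for cytotoxicity.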

Assay [12] can be described thus: BSK_3C_SRB: Viability Assessment in the BioMAP Diversity Plus: 3C Assay (AID 2283023).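 Further: fitted both ways against DMSO so a hit may be signal rise or drop.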 The conditions noted are these: primary human endothelial cells (HUVEC). The procedure, abridged:
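Cytotoxicity readout in parallel HUVEC 3C cultures: after 24 h compound exposure, cells fixed with 10% TCA, stained with 0.1% SRB and read at 560 nm. Gain or loss relative to DMSO fitted.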

Assay [13] is described as follows: BSK_4H_SRB: Viability Assessment in the BioMAP Diversity Plus: 4H Assay (AID 2283027).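 Further: cells exposed to compound for 24 h before staining.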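 On AC50: curves fitted both ways versus DMSO so AC50 may be loss or gain.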 Conditions: primary human endothelial cells (HUVEC). An outline of the steps: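 Absorbance at 560 nm of SRB-stained total protein served as the viability read-out in confluent primary human umbilical vein endothelium 24 h after chemical treatment. Curves were fitted bidirectionally against DMSO as negative control.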

Assay [14] in a line: BSK_BE3C_SRB: Viability Assessment in the BioMAP Diversity Plus: BE3C Assay (AID 2283028).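 On AC50: fitted both ways so AC50 may mark signal gain or loss versus DMSO.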 Conditions: primary human bronchial epithelial cells. An outline of the steps:
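Cytotoxicity read-out: SRB (0.1%) staining of TCA-fixed (10%) human lung bronchial epithelial cells, absorbance 560 nm, 24 h post-dosing. Curves fitted both directions relative to DMSO.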

Read-out in assay [15]: Thrombomodulin, THBD (gene 7056)
Kind of assay: BSK_3C_Thrombomodulin: BioMAP Diversity Plus: 3C Assay for Thrombomodulin Biomarker Activity (AID 2283029). The conditions noted are these: primary human endothelial cells (HUVEC); actives raise or lower the signal. The procedure, abridged:
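Human umbilical vein endothelial cells were exposed to chemicals for 24 h; cell-surface thrombomodulin quantified by ELISA, with bidirectional fitting against DMSO baseline.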

Read-out in assay [16]: Monokine induced gamma interferon (MIG), CXCL9 (gene 4283)
Kind of assay: BSK_hDFCGF_MIG: BioMAP Diversity Plus: hDFCGF Assay for Monokine induced gamma interferon (MIG) Biomarker Activity (AID 2283063). The conditions noted are these: primary human foreskin fibroblasts; actives raise or lower the signal. The procedure, abridged: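 Human primary foreskin fibroblasts in the hDFCGF system, exposed to test chemical for 24 h; MIG measured by ELISA. Bidirectional curve fitting against DMSO negative control as activity baseline.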

Read-out in assay [17]: Matrix Metallopeptidase 1 (MMP1), MMP1 (gene 4312)
Nature of the assay: BSK_hDFCGF_MMP1: BioMAP Diversity Plus: hDFCGF Assay for Matrix Metallopeptidase 1 (MMP1) Biomarker Activity (AID 2283064). Conditions: primary human foreskin fibroblasts; actives raise or lower the signal. The procedure, abridged:
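hDFCGF primary fibroblasts (human foreskin); chemical added; 24 h; MMP1 by ELISA; bidirectional fit vs DMSO.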

Read-out in assay [18]: E-selectin (Homo sapiens) (UniProt P16581)
Kind of assay: BSK_SAg_Eselectin: BioMAP Diversity Plus: SAg Assay for Eselectin Biomarker Activity (AID 2283091). Conditions: primary human HUVEC with PBMC; actives raise or lower the signal. An outline of the steps: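 Cell-surface E-selectin is read by ELISA at 24 h in the SAg co-culture of HUVEC and PBMC. Curves are fitted in both directions relative to DMSO. Parallel SRB total-protein staining tracks overt toxicity.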

Assay [19] in a line: BSK_SAg_PBMCCytotoxicity: PBMC Cytotoxicity Assessment in the BioMAP Diversity Plus: SAg Assay (AID 2283093).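 Further: PBMC viability measured as Alamar Blue reduction fluorescence at 546/580 nm; fitted both ways against DMSO so a hit may be loss or gain of signal.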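 On AC50: PBMC superantigen activated with SEB plus TSST-1 one hour after compound addition.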 The conditions noted are these: primary human HUVEC with PBMC. The procedure, abridged:
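Compound added to 75,000 PBMC/well for 1 h; SEB and TSST-1 then added at 20 ng/mL final each; 90 h incubation; Alamar Blue 6 h; read 546/580 nm ex/em. Activity fitted bidirectionally relative to DMSO baseline.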

Read-out in assay [20]: Interleukin-8 (IL8), CXCL8 (gene 3576)
Kind of assay: BSK_SAg_IL8: BioMAP Diversity Plus: SAg Assay for Interleukin-8 (IL8) Biomarker Activity (AID 2283094). Conditions: primary human HUVEC with PBMC; actives raise or lower the signal. The procedure, abridged:
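Human umbilical vein endothelial cells co-cultured with PBMC, stimulated with superantigen; IL-8 measured by ELISA 24 h after chemical dosing. Bidirectional fitting versus DMSO; SRB staining in parallel cultures tracks cytotoxicity.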

Active and inactive are the calls of the source. How the source made its calls: active means hit-call score of the fitted dose curve at least 0.9, where 1 is the maximum; inactive means score below 0.9.

Sequence of E-selectin (Homo sapiens) (P16581 whole entry, looked up): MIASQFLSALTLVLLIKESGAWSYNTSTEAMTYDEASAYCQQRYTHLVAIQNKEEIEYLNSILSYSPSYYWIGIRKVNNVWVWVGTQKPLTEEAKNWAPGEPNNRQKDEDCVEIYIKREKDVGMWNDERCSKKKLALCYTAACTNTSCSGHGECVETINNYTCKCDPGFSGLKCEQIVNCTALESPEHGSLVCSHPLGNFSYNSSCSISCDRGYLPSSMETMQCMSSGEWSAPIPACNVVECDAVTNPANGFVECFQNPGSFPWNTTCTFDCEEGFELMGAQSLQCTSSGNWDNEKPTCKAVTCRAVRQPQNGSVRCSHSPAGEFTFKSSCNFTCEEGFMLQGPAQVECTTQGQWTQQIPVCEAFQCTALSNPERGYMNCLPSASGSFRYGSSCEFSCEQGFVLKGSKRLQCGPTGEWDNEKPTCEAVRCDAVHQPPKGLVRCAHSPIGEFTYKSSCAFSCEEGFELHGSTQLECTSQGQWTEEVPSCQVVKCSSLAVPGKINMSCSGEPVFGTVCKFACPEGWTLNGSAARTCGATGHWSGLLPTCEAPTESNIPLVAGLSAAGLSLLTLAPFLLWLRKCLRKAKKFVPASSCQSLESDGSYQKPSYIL

As to `CN(C)CCC(c1ccc(Cl)cc1)c1ccccn1` (stereo not given), the outcome in [1], in [2], in [3], in assay [4], in assay [5] and in assay [6] was inactive. Moreover, the result in [7], in assay [8], in [10], in [11], in [12] and in assay [13] was inactive. Besides, the result in [14], in [15], in assay [16], in [17], in [18] and in [19] was inactive. Moreover, in assay [20], the result was inactive. The AC50 (as a rule, the concentration at which the activity in the assay is half-maximal) in assay [9] is 12 µM (active).

Take `CCCCCCCCCCCCCCCCCC[N+](C)(C)C`: the AC50 is 5 µM (active) in [1]; 1.27 µM (active) in assay [2]; 6.29 µM (active) in [3]; 1.89 µM (active) in assay [4]; 3.46 µM (active) in assay [5]; 5 µM (active) in assay [6]. Also, the AC50 is 3.8 µM (active) in assay [7]; 1.68 µM (active) in assay [8]; 0.664 µM (active) in assay [9]; 5 µM (active) in [10]; 7.62 µM (active) in [11]; 1.31 µM (active) in assay [12]. Further, the concentration at half-maximal activity (AC50) was 1.34 µM (active) in assay [13]; 3.49 µM (active) in assay [14]; 2.9 µM (active) in assay [15]; 3.28 µM (active) in [16]; 7.66 µM (active) in assay [17]; 9.19 µM (active) in [18]. Also, the AC50 in assay [19] was 3.16 µM (active); in assay [20] it was 8.34 µM (active).

For the compound `COC(=O)/C=C\C(=O)OC`, the outcome in assay [1], in assay [2], in assay [3], in assay [4], in [5] and in assay [7] was inactive. For the same compound, the result in assay [8], in assay [9], in assay [10], in assay [11], in assay [12] and in assay [13] was inactive. Also, the result in assay [14], in assay [15], in assay [16], in [17], in assay [19] and in assay [20] was inactive. In addition, the half-maximal activity concentration (AC50) in assay [6] is 13.6 µM (active); in assay [18], 9.12 µM (active).

Take `CC(C)CC(=O)CC(C)CC(C)C` (stereo not given): the half-maximal activity concentration (AC50) is 36 µM (active) in [1]; 30.9 µM (active) in assay [2]; 35.1 µM (active) in [3]; 33.8 µM (active) in assay [4]; 35.2 µM (active) in [5]; 34.6 µM (active) in assay [6]. Moreover, the AC50 is 31.5 µM (active) in assay [7]; 31.2 µM (active) in assay [8]; 31.1 µM (active) in [9]; 35.2 µM (active) in assay [12]; 33.7 µM (active) in assay [13]; 20 µM (active) in [15]. In addition, the AC50 in assay [19] is 33.3 µM (active). In addition, the result in assay [10], in assay [11], in assay [14], in assay [16], in assay [17] and in [18] was inactive. Besides, the outcome in assay [20] was inactive.

With `Sc1nc2ccccc2s1`, the AC50 in assay [1] is 1.09 µM (active); in assay [4] it was 3.97 µM (active); in assay [7] it was 0.0847 µM (active). In addition, the result in assay [2], in assay [3], in assay [5], in [6], in [8] and in assay [9] was inactive. Further, the outcome in assay [10], in assay [11], in [12], in assay [13], in assay [14] and in assay [15] was inactive. Further, the result in [16], in [17], in [18], in assay [19] and in assay [20] was inactive.
